Records with an inconclusive call do not appear. The source made the active and inactive calls. Calls come from the whole dose curve; as a rule, active = well fitted curve in the direction sought with a large enough effect in the signal ratio (not every such curve was filed as active); inconclusive = small, poorly fitted or top-dose-only effect, or effect the other way, or a change in a side signal; inactive = no such curve, though single readings can be large or run the other way; the % refers to the signal ratio.

Sequence of Tyrosine-protein phosphatase non-receptor type substrate 1 (Homo sapiens) + Leukocyte surface antigen CD47 (Homo sapiens) (P78324 whole entry, looked up): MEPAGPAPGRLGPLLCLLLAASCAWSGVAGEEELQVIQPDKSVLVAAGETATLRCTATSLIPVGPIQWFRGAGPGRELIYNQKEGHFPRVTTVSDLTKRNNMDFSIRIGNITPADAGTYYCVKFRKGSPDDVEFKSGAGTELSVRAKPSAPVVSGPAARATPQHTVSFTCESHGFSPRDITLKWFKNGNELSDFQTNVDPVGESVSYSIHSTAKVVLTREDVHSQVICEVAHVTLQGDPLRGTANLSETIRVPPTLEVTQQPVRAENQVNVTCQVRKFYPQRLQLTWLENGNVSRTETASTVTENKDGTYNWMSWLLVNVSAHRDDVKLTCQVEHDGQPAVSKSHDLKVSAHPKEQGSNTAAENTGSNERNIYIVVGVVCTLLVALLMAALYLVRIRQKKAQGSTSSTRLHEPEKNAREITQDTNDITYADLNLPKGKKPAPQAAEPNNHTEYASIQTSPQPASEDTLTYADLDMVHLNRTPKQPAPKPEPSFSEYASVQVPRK
Sequence of Tyrosine-protein phosphatase non-receptor type substrate 1 (Homo sapiens) + Leukocyte surface antigen CD47 (Homo sapiens) (Q08722 whole entry, looked up): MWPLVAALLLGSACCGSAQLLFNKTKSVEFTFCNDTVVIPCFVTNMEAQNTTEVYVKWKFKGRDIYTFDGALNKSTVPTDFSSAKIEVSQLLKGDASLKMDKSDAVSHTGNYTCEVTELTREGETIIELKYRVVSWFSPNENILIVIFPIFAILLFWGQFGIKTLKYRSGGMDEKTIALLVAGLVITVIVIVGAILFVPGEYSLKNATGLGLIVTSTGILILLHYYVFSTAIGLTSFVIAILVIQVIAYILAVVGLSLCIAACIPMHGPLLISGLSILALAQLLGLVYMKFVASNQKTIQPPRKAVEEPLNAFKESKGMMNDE

This experiment concerns the target Tyrosine-protein phosphatase non-receptor type substrate 1 (Homo sapiens) + Leukocyte surface antigen CD47 (Homo sapiens) (UniProt P78324+Q08722). The experiment can be described thus: CD47-SIRPalpha protein protein interaction - HTRF assay qHTS validation (AID 1347058). The following applies: TR-FRET HTRF CD47-His / biotin-SIRPalpha binding, ratio 665/615; series mostly up to 38.3 µM. The source says:
SIRPalpha is a myeloid cell expressed immunomodulatory receptor that binds the tumor expressed immune checkpoint CD47. Therapeutic disruption of this interaction leads to immune-mediated tumor rejection. This assay was used to quantitate CD47-SIRPalpha binding biochemically and evaluate chemical libraries for novel CD47-SIRPalpha inhibitors. To recapitulate the biological interaction of CD47 and SIRPalpha, we designed expression constructs to produce their recombinant, soluble, extracellular interaction domains. CD47 was produced with an N-terminal 6His tag. SIRPalpha was produced with an N-terminal Avi-Tag for site-specific biotin incorporation. The CD47-SIRPalpha interaction was measured by TR-FRET using affinity tag linked reagents (anti-6His-Eu donor and streptavidin-XL665 acceptor). SIRPalpha without biotin incorporation was used as a positive control inhibitor.
SEQUENCE No. (e.g., 1, 2, 3, etc.); […] (e.g., Cells, Incubation, Reagent, etc.); VALUE and DESCRIPTION.
1a. Reagent. 3 uL CD47-His (12.5 nM) and Anti-His Eu Donor reagent (0.7 nM) added to respective wells in Assay buffer; white/solid bottom high base, med bind 1536-well plates (Greiner 789075)
1b. Reagent. 2 uL Assay buffer negative control for background fluorescence
2. Reagent. 23 nL library compounds (7-pt, 1:4 intraplate titration series) or DMSO control transferred by Pin Tool
3. Centrifuge. Centrifuge plate for 30 s at 1000 RPM
4. Incubation.#Incubate reagents at room temperature for 30 min, protected from light
5. Reagent. 2 uL SIRPalpha-biotin (100 nM) in Assay buffer
6. Incubation.#Incubate reagents at room temperature for 30 min, protected from light
7. Reagent. 1 uL SAV-XL665 (85 nM) acceptor reagent added to respective wells
8. Centrifuge. Centrifuge plate for 30 s at 1000 RPM
9. Incubation. Incubate reagents at room temperature for 30 min, protected from light
10. Detector. Measure Top TR-FRET on EnVision (Eu/APC filter set); calculate ratio Ch1/Ch2
1. Assay buffer composition.#Phosphate buffered saline (PBS; 10 mM Phosphate, 137 mM NaCl, and 2.7 mM KCl; pH 7.4), 0.05% IGEPAL CA-630
2. 23nL of […] library compounds (7 plates) or DMSO vehicle control transferred to 9 Greiner white/solid bottom high base, TC plates in 7 interplate 1:5 titrations (see Yasgar, A. et al. 2008) with Pintool. Two of the 9 plates are DMSO-only in compound field at beginning and end of compound library-treated plates.
10. Detector settings#Mirror = LANCE/DELFIA Dual Enh; Ex. Filter = UV2[TRF] 320; Em. Filter = APC 665; 2nd Em. Filter = Europium 615; Measurement h = 6.5; Ex. light (%) = 100; Delay = […]; Window t = 100 us; No. Seq. windows = 1; Time between flashes = 2000us; No. of flashes = 100; No. of flashes for 2nd detector = 100; Calculation: "Ratio Ch1/Ch2"
For the molecule `Cc1c(O)cccc1C(=O)N[C@@H](CSc1ccccc1)[C@H](O)CN1C[C@H]2CCCC[C@H]2C[C@H]1C(=O)NC(C)(C)C`, the outcome was inactive.

Regarding `CN1CCC[C@@H]1Cc1c[nH]c2ccc(CCS(=O)(=O)c3ccccc3)cc12`, the outcome was inactive.

Turning to `CCCn1cnc2c1c(=O)n(CCCCC(C)=O)c(=O)n2C`, the result was inactive.

Regarding `CNCC(O)c1ccc(O)c(O)c1` (stereo unspecified), the outcome was inactive.

Take `CN(C)CCC=C1c2ccccc2CCc2ccccc21`: the outcome was inactive.

In the case of `CC(C(O)c1ccc(O)cc1)N1CCC(Cc2ccccc2)CC1` (stereo unspecified), the result was inactive.

As for `CC(C)NC[C@H](O)c1ccc(O)c(O)c1`, the outcome was inactive.

For the molecule `O=C1NC(=O)[C@@]2(CCOc3ccc(F)cc32)N1`, the outcome was inactive.

Consider `CN(C)CCOC(C)(c1ccccc1)c1ccccn1` (stereo unspecified), for which the outcome was inactive.

As to `CCN(CC)CCNC(=O)c1cc(Cl)c(N)cc1OC`, the result was inactive.

Take `C[C@H](NC(CCc1ccccc1)C(=O)O)C(=O)N1CCC[C@H]1C(=O)O` (stereo partly specified): the outcome was inactive.

In the case of `CC[C@H]1CN2CCc3cc(OC)c(OC)cc3[C@@H]2C[C@@H]1C[C@H]1NCCc2cc(OC)c(OC)cc21`, the outcome was inactive.

`CSc1ccc2c(c1)N(CCC1CCCCN1C)c1ccccc1S2` (stereo unspecified): the result was inactive.

On to `CN(C)CCCN1c2ccccc2CCc2ccccc21`, for which the result was inactive.

Turning to `CSc1ccc2c(c1)C(N1CCN(C)CC1)Cc1ccccc1S2` (stereo unspecified), the result was inactive.

With `Nc1ncnc2c1ncn2[C@@H]1O[C@H](CO)[C@@H](O)[C@H]1O`, the result was inactive.

For the molecule `CC1=C(/C=C/C(C)=C/C=C/C(C)=C/C(=O)O)C(C)(C)CCC1`, the outcome was inactive.

For `CC(C)(C)[C@]1(O)CCN2C[C@H]3c4ccccc4CCc4cccc(c43)[C@@H]2C1`, the outcome was inactive.

Consider `COc1ccc(Cl)cc1C(=O)NCCc1ccc(S(=O)(=O)NC(=O)NC2CCCCC2)cc1`, for which the result was inactive.

For `CC(=O)OCC(=O)[C@@]1(O)CC[C@H]2[C@@H]3CCC4=CC(=O)CC[C@]4(C)[C@H]3C(=O)C[C@@]21C`, the outcome was inactive.

Turning to `CCN(CC)CCOC(=O)C1(C2CCCCC2)CCCCC1`, the outcome was inactive.

As for `C[C@]12C[C@H](O)[C@H]3[C@@H](CCC4=CC(=O)CC[C@@]43C)[C@@H]1CC[C@@H]2C(=O)CO`, the outcome was inactive.

Turning to `C[C@](N)(Cc1ccc(O)cc1)C(=O)O`, the result was inactive.

In the case of `C[C@]12CC[C@@H]3c4ccc(O)cc4CC[C@H]3[C@@H]1CCC2=O`, the outcome was inactive.

As for `CC(C)c1c(C(=O)Nc2ccccc2)c(-c2ccccc2)c(-c2ccc(F)cc2)n1CC[C@@H](O)C[C@@H](O)CC(=O)O`, the outcome was inactive.

As for `NC(=O)c1ncn([C@@H]2O[C@H](CO)[C@@H](O)[C@H]2O)n1`, the result was inactive.

Regarding `CC(C)C(=O)c1c(C(C)C)nn2ccccc12`, the result was inactive.

`C#CCN(C)Cc1ccccc1`: the outcome was inactive.

Take `OCc1cc(C(O)CNCCCCCCOCCCCc2ccccc2)ccc1O` (stereo unspecified): the outcome was inactive.

As to `CC(CN(C)C)CN1c2ccccc2CCc2ccccc21` (stereo unspecified), the result was inactive.

Turning to `C[C@H]1O[C@@H](n2cc(F)c(=O)[nH]c2=O)[C@H](O)[C@@H]1O`, the outcome was inactive.

These data come from PubChem BioAssay (NCATS).
